Screens as filed in PubChem BioAssay.
This is a sample that favours compounds with a hit; in the whole collection about 2.8% have one here.
B2AR arrestin ag: qHTS assay of beta-arrestin-biased ligands of beta2-adrenergic receptor: NCGC Sytravon Library Screen; HTLA Tango cells, beta-arrestin recruitment, luciferase luminescence, 18 h; 44,000 tested, under 10 active; Potency, µM (top dose mostly 46.1 µM), most hits filed as activators; Beta-2 adrenergic receptor (Homo sapiens), P07550;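 further: potency means the concentration at half of the fitted maximal effect; 0% = DMSO and full agonism = EC100 isoproterenol or metaproterenol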
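First, Tango cells carrying beta2-AR and beta-arrestin fusions received compound up to 46 microM. After 18 hr at 37 degrees C, luciferase substrate was added for 15 minutes, then luminescence gave %Activity for curve fitting.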
FH mod: Identification of activators of human fumarate hydratase by quantitative high-throughput screening. Fumarate hydratase, mitochondrial (Homo sapiens), P07954. FH coupled MDH/diaphorase resazurin fluorescence, 15 min. Potency, µM (titrated, usually from 79.9 µM), without a hit: at the highest dose activity change, negative = inhibition, most hits filed as inhibitors. 54,000 tested, 0.22% active. AID 1347055, 2019; further: potency means the concentration at half of the fitted maximal effect; on the % scale 0 is the no-effect control and ±100 the full control effect; the screen sought activators but most active calls are inhibition curves; nearly all actives have a fitted effect of over 45% in size
Target sequence (P07954 whole entry, looked up): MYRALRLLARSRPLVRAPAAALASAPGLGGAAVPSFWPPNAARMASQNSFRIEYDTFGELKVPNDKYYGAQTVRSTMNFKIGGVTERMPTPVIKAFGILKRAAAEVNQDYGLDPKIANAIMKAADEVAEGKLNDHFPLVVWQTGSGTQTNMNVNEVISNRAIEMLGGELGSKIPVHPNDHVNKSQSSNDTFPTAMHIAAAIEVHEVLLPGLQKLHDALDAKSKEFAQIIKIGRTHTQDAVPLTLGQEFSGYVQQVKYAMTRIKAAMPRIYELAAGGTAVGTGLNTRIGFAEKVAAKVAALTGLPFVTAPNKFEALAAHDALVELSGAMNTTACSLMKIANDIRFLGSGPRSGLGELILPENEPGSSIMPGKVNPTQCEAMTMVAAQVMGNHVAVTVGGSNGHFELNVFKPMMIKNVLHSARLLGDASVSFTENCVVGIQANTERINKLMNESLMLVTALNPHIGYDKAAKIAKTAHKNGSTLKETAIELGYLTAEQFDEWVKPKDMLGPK
GPR32 ag: qHTS for Agonists of Human Resolvin D1 Receptor DRV1; AID 1346428, 2018; CHO-K1 GPR32 beta-arrestin PathHunter luminescence, 90 min; zero percent set by DMSO-only wells; 48,000 tested, 2.5% active; Probable G-protein coupled receptor 32 (Homo sapiens), O75388; activation, % at 76.9 µM;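 active means activation of at least 60% and not above a set upper limit, about 1 call in 100 departs from these limits; inconclusive means activation of 40% to 60%, or above that upper limit; inactive means activation under 40%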; further: 0% is about no effect
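GPR32 activation in stably transfected CHO-K1 cells, detected as beta-arrestin recruitment by enzyme-fragment complementation. Compound exposure: 90 min, 37 °C.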
GALC G270D act: A Novel Cell-Based Assay to Identify Small Molecules for B -Galactocerebrosidase. P54803. 145M-Twi-hGALC-G270D cells (Twitcher mouse brain line with human GALC G270D), HMU-beta-Gal fluorescence, 48 h. Potency, µM (highest dose often 57.5 µM), actives largely listed as activators. 45,000 tested, 0.1% active; further: potency means the concentration at half of the fitted maximal effect; 0% is about no effect; nearly all actives have a fitted effect of over 65% in size
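Brain-derived Twitcher mouse 145M-Twi cells stably expressing human GALC-G270D or wild-type GALC, treated live, then residual GALC activity read by fluorescence of HMU-b-Gal substrate (0.1 mM final) in citrate-phosphate buffer pH 5.2 with sodium taurocholate. Signal increase indicates enhancement.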
* marks the source's active call; other numbers are inactive results; i = inactive; ? = inconclusive; nt = no result given; ! = repeats disagree; [ ] = another dose, or the depositor's remark. Unless noted, the call rests on the fitted dose curve; in most records, active means well fitted curve in the direction sought with a large enough effect; inconclusive means small, poorly fitted or top-dose-only effect, or another doubt; inactive means no such curve, though single readings can be large; an effect the other way counts as inactive or inconclusive.

SMILES	B2AR arrestin ag	FH mod	GPR32 ag	GALC G270D act
Cc1ccc(Cn2c(C)c(CNCC(C)c3ccccc3)c(C(=O)O)c2C)cc1 (stereo not drawn)	i	3%	75*	i
Cc1c(C(=O)OC2CCCCCC2)[nH]c2c1C(=O)CC(c1ccccc1)C2 (stereo not drawn)	i	1%	79*	i
CC(=O)O[C@@H]1C[C@]2(C)[C@@]3(CCC4[C@@]5(C)CC[C@H](O[C@@H]6O[C@H](C(=O)O)[C@@H](O)[C@H](O[C@@H]7O[C@H](CO)[C@H](O)[C@H](O)[C@H]7O[C@@H]7O[C@@H](C)[C@H](O)[C@@H](O)[C@H]7O[C@@H]7OC[C@](O)(CO)[C@H]7O)[C@H]6O[C@@H]6O[C@H](CO)[C@H](O)[C@H](O)[C@H]6O)C(C)(C)C5CC[C@]42C)O[C@@H](O)[C@]12C3CC(C)(C)[C@@H](OC(=O)/C=C/c1ccc(O)c(O)c1)[C@@H]2OC(=O)/C=C/c1ccccc1 (stereo partly drawn)	nt	-3%[13.5 µM]	nt	nt
OCCCn1c(-c2ccc(F)cc2)csc1=Nc1ccc(F)cc1	i	-18%	-8	i
CC(=O)OCc1cc(=O)n2nc(C3CCCCC3)sc2n1	i	-10%	15	i
Cc1ccccc1-c1nc(CN2CCCC(C(=O)NCc3ccc(Cl)cc3)C2)c(C)o1 (stereo not drawn)	i	-24%	23	i
C[C@@H]1O[C@@H](O[C@H]2[C@H](O[C@H]3CC[C@@]4(C)C(CC[C@]5(C)C4CC=C4[C@@H]6CC(C)(C)CC[C@]6(C(=O)O[C@@H]6OC[C@H](O)[C@H](O)[C@H]6O[C@@H]6O[C@@H](C)[C@H](O[C@@H]7O[C@H](CO)[C@@H](O)[C@H](O)[C@H]7O)[C@H](O)[C@H]6O)[C@H](O)C[C@]45C)C3(C)C)O[C@H](CO)[C@@H](O[C@@H]3OC[C@@H](O)[C@H](O)[C@H]3O)[C@@H]2O)[C@H](O)[C@H](O)[C@H]1O (stereo partly drawn)	nt	2%[13.5 µM]	nt	nt
N#C/C(=C\c1ccc(-c2ccc(F)cc2F)o1)c1nc2ccccc2[nH]1	i	-1%	-7	i
COC(=O)C(CC1CCCC1)c1ccc(S(C)(=O)=O)cc1 (stereo not drawn)	nt	1%	nt	nt
CCn1c(=O)sc2cc(NS(=O)(=O)c3ccc(C)cc3)ccc21	i	-13%	61*	i
COc1ccc(Nc2c(-c3ccc(Cl)cc3)nc3cnccn23)cc1OC	i	-28%	97*	i
O=C(CCNS(=O)(=O)c1ccc(Br)s1)Nc1ccc(Br)cc1	i	-9%	89*	i
Cc1ccc(C)c(-n2nnc(C(=O)Nc3ccc(Br)cc3)c2C)c1	i	-15%	26	i
COc1ccccc1C(=O)Nc1ccccc1C(=O)OCc1cc(=O)n2c(C)csc2n1	i	-21%	-8	i
Cc1cc(C)c(-c2csc(NC(=O)c3ccccc3)n2)c(C)c1	nt	-1%	nt	nt
N#Cc1c(Oc2ccc(F)c(NC(=O)Cc3cccc(C(F)(F)F)c3)c2)ccc2nc(NC(=O)C3CC3)sc12	nt	-12%	nt	nt
O=C(Nc1cccc(Cl)c1)c1cc(-c2ccc3c(c2)OCCO3)on1	i	-5%	23	i
Cc1cc(Br)ccc1NC(=O)c1ccc(NS(=O)(=O)c2c(C)noc2C)cc1	i	-7%	64*	i
Clc1cccc(-n2ncc3c(NCCC4=CCCCC4)ncnc32)c1	i	3%	-7	i
OC1(c2ccc(Cl)c(C(F)(F)F)c2)CCN(CCCC(c2ccc(F)cc2)c2ccc(F)cc2)CC1	nt	-22%	64*	i
COC(=O)C1=C(C)NC(C)=C(C(=O)OCCCN2CCC(c3ccccc3)(c3ccccc3)CC2)C1c1cccc([N+](=O)[O-])c1 (stereo not drawn)	nt	-7%[53.3 µM]	105*	i
CC(C)(C)C1CCN(C(=O)n2ncc(C(O)(c3ccccc3)c3ccccc3)n2)CC1	nt	-23%	nt	nt
Cc1ccc(S(=O)(=O)NCCc2csc3nc(-c4ccccc4F)nn23)cc1C	i	-1%	105*	i
COc1ccc(OC2OC(CO[C@@H]3O[C@@H](C)[C@H](O)[C@@H](O)[C@H]3O)C(O)C(O)C2O)cc1OC (stereo partly drawn)	nt	16%[53.3 µM]	nt	nt
COC(=O)c1ccc(NC(=O)C2CCN(C(=O)c3ccc(F)cc3)CC2)cc1	i	-5%	61*	i
SMILES	B2AR arrestin ag	FH mod	GPR32 ag	GALC G270D act
C/C=C(/COC(=O)/C(C)=C/C)C(=O)OC(CC)c1ccc(OC)c(OC)c1 (stereo not drawn)	nt	1%[53.3 µM]	nt	nt
CC1(C)CC2C3=CCC4[C@@]5(C)CC[C@H](OC6OCC(O)C(OC7OC(CO)C(O)C(O)C7O)C6O)C(C)(C)C5CC[C@@]4(C)[C@]3(C)C[C@H](O)[C@@]2(CO)[C@H](OC(=O)c2ccccc2)C1 (stereo partly drawn)	nt	0%[20.6 µM]	nt	nt
Cc1ccc(NC(=O)CSc2nc3ccc(NC(=O)c4ccco4)cc3s2)cc1	i	3%	99*	i
COc1cc2c3c(cc4ccccc4c3c1O)NC2=O	nt	-12%	nt	nt
CCOC(=O)c1cccc(NC(=O)CN2C(=O)c3ccccc3Sc3ncccc32)c1	i	-38%	72*	i
O=C1NC(=O)/C(=C/c2ccc(-c3ccc(F)cc3O)o2)S1	nt	?	62*	nt
